Assay results published in ChEMBL document CHEMBL3988442, “University of Dundee, Small-Polar-MMV Screening Library” (2021).
For some of these results: Entries with a potency or affinity are not part of this list.

Key:
Parameters in all cases: scale not given: direction of the effect not stated beside the values
[1] = molecular target: Protein translocase subunit SecA (Escherichia coli (strain K12)) (UniProt P10408); assay: Assay to Identify E. coli SecA ATPase Inhibitors; type: functional; conditions: 30 µM
Sequence of Protein translocase subunit SecA (Escherichia coli (strain K12)) (P10408 whole entry): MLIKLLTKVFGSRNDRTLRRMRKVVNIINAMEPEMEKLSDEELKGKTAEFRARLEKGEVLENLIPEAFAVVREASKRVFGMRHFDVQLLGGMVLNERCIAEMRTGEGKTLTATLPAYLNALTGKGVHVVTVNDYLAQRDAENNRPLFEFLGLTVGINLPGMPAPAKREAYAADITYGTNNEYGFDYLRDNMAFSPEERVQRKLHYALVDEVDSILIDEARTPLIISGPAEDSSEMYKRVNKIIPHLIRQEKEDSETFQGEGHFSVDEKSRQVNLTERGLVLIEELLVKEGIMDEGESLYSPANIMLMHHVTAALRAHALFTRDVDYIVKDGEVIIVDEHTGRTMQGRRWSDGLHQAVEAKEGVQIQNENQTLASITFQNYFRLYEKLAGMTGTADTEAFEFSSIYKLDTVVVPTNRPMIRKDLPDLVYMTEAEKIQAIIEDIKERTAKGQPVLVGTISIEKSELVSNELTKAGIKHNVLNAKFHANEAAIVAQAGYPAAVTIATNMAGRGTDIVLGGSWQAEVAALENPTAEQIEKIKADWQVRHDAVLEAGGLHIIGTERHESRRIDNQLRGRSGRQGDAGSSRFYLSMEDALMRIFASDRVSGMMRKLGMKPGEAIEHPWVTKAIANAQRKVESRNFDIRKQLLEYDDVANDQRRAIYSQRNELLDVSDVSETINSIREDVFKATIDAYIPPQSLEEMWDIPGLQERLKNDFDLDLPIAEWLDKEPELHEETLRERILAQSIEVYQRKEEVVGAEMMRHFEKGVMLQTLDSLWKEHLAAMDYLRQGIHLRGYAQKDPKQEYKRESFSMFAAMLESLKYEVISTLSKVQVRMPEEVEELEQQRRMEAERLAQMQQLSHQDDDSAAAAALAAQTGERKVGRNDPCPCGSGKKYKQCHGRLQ

[2] = molecular target: T1, Ubiquitin-activating enzyme e1, putative (Leishmania donovani (strain BPK282A1)) (UniProt E9BSI1); assay: Leishmania donovani Ubiquitin Activating Enzyme (LdE1); type: functional; conditions: 30 µM
T1 sequence (whole entry): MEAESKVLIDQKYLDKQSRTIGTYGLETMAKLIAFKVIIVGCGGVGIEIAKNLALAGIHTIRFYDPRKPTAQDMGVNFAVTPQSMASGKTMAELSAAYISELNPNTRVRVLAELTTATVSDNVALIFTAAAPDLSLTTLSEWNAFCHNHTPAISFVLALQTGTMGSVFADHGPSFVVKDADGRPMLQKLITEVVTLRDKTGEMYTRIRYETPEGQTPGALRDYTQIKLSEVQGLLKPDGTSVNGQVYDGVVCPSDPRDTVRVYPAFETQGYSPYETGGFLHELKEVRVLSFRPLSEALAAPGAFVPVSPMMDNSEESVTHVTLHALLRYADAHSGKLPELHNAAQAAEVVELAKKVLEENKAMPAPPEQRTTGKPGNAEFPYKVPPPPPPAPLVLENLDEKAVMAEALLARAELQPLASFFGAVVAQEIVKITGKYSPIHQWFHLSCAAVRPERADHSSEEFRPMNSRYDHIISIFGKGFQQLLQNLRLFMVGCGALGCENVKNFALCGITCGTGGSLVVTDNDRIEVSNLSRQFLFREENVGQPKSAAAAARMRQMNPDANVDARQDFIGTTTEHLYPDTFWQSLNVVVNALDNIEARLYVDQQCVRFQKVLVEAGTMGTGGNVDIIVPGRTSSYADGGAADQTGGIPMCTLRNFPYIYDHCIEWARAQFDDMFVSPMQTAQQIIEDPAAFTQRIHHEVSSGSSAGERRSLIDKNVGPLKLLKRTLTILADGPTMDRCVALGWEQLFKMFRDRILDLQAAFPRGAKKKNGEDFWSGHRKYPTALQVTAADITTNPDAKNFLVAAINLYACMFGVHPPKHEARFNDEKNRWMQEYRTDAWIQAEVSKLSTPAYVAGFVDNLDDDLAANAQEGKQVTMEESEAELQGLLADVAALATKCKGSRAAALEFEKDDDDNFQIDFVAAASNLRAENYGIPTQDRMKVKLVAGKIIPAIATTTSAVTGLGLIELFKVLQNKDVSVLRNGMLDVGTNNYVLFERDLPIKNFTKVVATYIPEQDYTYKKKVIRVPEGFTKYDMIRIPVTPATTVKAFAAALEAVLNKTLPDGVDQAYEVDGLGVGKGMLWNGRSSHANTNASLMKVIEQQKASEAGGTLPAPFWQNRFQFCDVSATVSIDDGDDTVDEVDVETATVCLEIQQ

[3] = molecular target: AMP-activated protein kinase, AMPK (Homo sapiens) (UniProt P54646+O43741+P54619+Q9UGJ0+Q9Y478+Q13131+Q9UGI9); assay: AMP-dependent Kinase enzyme assay. An in vitro enzyme assay that detects ADP turnover that is directly proportional to AMPK activity. This uses naive AMPK that is activated during the assay with MK-8722; type: functional; conditions: 30 µM
[4] = molecular target: Sialic acid-binding Ig-like lectin 9 (Homo sapiens) (UniProt Q9Y336); assay: Hs-Siglec9 ALPHAscreen SOP 20170721; conditions: 10 µM
Sequence of Sialic acid-binding Ig-like lectin 9 (Homo sapiens) (Q9Y336 whole entry): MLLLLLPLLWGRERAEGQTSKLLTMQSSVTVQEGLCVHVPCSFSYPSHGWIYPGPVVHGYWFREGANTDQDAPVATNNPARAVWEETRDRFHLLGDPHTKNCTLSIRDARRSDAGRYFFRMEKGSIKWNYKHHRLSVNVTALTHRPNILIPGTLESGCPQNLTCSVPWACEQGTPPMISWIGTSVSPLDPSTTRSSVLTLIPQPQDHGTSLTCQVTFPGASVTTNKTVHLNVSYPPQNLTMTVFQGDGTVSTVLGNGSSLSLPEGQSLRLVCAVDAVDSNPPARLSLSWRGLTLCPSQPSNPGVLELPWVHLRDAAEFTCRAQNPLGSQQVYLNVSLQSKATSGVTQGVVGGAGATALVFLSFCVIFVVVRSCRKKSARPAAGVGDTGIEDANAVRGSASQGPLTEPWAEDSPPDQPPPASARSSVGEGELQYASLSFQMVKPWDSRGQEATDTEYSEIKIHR

Trypanosoma cruzi = assay: Trypanosoma cruzi phosphomannomutase and mannose-1-phosphate guanylyltransferase assay; type: functional; conditions: 10 µM
[5] = molecular target: T2, Arginase-2, mitochondrial (Homo sapiens) (UniProt P78540); assay: in vitro enzyme assay to detect the production of urea directly proportional to the activity of Arginase II; type: functional; conditions: 33.3 µM; further: in the data most compounds retested in dose-response had high values
T2 sequence (whole entry): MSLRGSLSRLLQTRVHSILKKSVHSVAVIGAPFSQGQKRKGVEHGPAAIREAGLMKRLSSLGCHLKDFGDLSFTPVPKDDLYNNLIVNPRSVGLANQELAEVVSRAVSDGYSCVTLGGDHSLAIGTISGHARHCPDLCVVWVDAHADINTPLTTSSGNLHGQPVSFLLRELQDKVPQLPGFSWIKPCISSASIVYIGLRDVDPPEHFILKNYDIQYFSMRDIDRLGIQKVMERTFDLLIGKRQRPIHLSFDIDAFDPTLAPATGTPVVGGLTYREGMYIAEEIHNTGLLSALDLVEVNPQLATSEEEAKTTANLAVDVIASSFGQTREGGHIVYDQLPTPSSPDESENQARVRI

[6] = molecular target: T3, Proteasome subunit beta (Trypanosoma cruzi) (UniProt O96673); assay: Trypanosoma cruzi proteasome chymotrypsin-like activity (TcProtChymo) assay.; further: in the data most compounds retested in dose-response had high values; type: functional; conditions: 9.37 µM
T3 sequence (whole entry): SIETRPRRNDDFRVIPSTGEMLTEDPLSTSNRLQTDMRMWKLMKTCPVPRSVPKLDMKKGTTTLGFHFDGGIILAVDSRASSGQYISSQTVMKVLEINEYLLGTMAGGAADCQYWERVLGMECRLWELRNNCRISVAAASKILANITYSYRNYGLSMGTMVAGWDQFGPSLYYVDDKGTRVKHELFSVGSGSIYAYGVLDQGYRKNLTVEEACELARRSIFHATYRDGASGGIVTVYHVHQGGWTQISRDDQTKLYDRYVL

Homo sapiens = species on record: Homo sapiens; assay: To identify inhibition of the IFN signalling (Jak-Stat) pathway via expression of an eGFP reporter gene under the control of an IFN-stimulated response element (ISRE) containing MxA promoter.; type: functional; conditions: 30 µM
[7] = molecular target: T4, Tyrosyl-tRNA synthetase, putative (Trypanosoma cruzi (strain CL Brener)) (UniProt Q4DSP6); assay: Trypanosoma cruzi tyrosyl tRNA synthetase (TcYRS) _High Tyrosine SOP; type: functional; conditions: 30 µM; further: in the data most compounds retested in dose-response had high values
T4 sequence (whole entry): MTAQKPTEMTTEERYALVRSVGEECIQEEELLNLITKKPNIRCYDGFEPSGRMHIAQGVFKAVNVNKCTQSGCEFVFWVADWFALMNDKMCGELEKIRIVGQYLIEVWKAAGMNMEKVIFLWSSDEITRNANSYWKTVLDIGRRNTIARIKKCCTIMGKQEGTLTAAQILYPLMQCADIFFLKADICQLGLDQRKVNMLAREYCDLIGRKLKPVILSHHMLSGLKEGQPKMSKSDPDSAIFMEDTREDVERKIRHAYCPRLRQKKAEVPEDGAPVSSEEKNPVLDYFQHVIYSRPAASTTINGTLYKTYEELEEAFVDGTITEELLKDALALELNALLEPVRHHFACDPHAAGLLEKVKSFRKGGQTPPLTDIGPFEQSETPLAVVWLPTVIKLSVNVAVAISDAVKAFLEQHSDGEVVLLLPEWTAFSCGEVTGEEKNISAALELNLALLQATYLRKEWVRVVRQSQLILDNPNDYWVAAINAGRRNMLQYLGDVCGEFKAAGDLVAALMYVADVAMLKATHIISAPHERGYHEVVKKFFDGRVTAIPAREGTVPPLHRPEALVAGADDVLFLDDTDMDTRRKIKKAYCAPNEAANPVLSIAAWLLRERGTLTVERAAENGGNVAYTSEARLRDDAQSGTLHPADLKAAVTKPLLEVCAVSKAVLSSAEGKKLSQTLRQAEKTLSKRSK

[8] = molecular target: T4, Tyrosyl-tRNA synthetase, putative (Trypanosoma cruzi (strain CL Brener)); assay: Trypanosoma cruzi tyrosyl tRNA synthetase (TcYRS) SOP; type: functional; conditions: 30 µM
[9] = molecular target: Chromo domain-containing protein 1 (Saccharomyces cerevisiae (strain ATCC 204508 / S288c) (Baker's yeast)) (UniProt P32657); assay: ScCHD-1 Enzyme Inhibition Assay; type: functional; conditions: 30 µM; further: in the data most compounds retested in dose-response had high values
Sequence of Chromo domain-containing protein 1 (Saccharomyces cerevisiae (strain ATCC 204508 / S288c) (Baker's yeast)) (P32657 whole entry, the tested form may be a part): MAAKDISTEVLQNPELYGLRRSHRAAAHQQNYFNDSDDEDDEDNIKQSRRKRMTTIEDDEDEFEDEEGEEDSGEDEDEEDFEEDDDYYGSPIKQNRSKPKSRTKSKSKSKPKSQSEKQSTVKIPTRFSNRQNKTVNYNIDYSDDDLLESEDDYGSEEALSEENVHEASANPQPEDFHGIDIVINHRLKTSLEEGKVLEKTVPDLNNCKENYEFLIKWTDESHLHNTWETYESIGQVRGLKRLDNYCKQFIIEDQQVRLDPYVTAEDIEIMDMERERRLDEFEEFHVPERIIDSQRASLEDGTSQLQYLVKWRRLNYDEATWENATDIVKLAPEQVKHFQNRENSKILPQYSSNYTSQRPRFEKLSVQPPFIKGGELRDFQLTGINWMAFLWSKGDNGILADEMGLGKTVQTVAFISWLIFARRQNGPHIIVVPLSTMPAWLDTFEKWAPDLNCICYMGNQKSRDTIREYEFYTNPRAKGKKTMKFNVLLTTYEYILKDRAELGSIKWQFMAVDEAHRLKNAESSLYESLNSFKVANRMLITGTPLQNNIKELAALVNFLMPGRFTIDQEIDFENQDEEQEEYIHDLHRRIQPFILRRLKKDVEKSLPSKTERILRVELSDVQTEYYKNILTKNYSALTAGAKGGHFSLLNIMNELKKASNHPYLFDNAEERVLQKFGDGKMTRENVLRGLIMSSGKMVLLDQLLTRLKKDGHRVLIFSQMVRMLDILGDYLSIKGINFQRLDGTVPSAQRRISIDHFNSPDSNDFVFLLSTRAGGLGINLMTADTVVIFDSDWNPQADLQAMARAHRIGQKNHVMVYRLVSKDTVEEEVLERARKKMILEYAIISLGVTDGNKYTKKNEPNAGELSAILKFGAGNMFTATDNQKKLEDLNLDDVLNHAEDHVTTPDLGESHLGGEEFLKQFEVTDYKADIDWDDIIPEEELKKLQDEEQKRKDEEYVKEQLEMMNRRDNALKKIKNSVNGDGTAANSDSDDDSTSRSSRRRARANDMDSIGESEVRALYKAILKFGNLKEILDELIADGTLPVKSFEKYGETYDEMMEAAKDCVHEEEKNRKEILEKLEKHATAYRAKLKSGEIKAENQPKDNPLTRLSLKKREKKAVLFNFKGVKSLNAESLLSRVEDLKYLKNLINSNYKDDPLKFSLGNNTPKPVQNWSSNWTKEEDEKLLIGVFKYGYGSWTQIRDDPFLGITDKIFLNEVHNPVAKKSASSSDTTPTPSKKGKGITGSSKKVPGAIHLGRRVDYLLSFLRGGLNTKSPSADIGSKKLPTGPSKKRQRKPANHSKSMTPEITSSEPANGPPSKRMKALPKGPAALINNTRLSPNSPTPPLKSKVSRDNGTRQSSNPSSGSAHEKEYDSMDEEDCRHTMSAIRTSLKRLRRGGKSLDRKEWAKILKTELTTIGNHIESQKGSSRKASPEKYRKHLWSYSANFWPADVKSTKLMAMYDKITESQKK

SMILES | Percent Effect [1] | Percent Effect [2] | Percent Effect [3] | Percent Effect [4] | Percent Effect (Trypanosoma cruzi) | Percent Effect [5] | Percent Effect [6] | Percent Effect (Homo sapiens) | Percent Effect [7] | Percent Effect [8] | Percent Effect [9]
CCC(C)NC(=O)N1CCCn2cnc(CO)c2C1 (stereo unspecified) | -0.731% | 2.74% | 1.02% | 5.8% | 0.198% | 2% | 4.54% | 6.37% | 6.25% | 6.17% | 1.09%
Cc1ccc(C(C)NC(=O)Nc2ccccc2CN2CCOCC2)o1 (stereo unspecified) | -5.3% | 5.41% | -1.54% | 9.05% | -2.64% | -5.21% | 9.19% | -2.32% | 7.53% | 8.64% | -0.483%
OC1(Cn2ccc3ccncc32)CCN(Cc2ccccn2)CC1 | 0.875% | 6.76% | 1.5% | 0.0823% | -10.7% | 2.55% | 8.42% | 17.6% | -1.07% | 9.09% | -2.25%
O=C1[C@H]2CN(c3ncccn3)C[C@H]2CN1Cc1ccncc1 | -4.5% | -2.7% | 1.46% | -4.76% | -2.34% | -0.417% | 3.97% | -1.92% | 3.96% | -3.66% | -3.35%
COCc1nc2cc(NCc3ccncc3)ccc2o1 | 6.12% | 54% | -108% | -0.763% | -1.76% | 9.58% | 13.4% | -8.66% | 4.95% | -1.22% | 2.52%
COc1ccc(OCCc2sc(C3(O)CCCNCC3)nc2C)cc1 (stereo unspecified) | -5.55% | 6.76% | 2.86% | 1.72% | 0.198% | -6.73% | 13.6% | 21% | -3.23% | 9.09% | -24.4%
CCC(OC)C(=O)N1CCc2nc(NC)nc(C(=O)N3CCCC3)c2C1 (stereo unspecified) | -2.18% | 2.74% | -1.95% | 7.16% | -1.39% | -9.58% | 15.5% | 19.2% | 5.21% | 16.1% | -3.16%
CCn1c(CN(C)C)nnc1C1CCN(c2ccnc(C)c2)CC1 | -0.496% | 6.94% | -2.58% | -2.36% | -1.85% | 2.65% | 21.1% | -1.07% | 5.26% | 5.13% | -1.27%
CC(C)C(=O)N1CCN(Cc2cc(-c3ccncc3)nn2C)CC1 | -5.03% | 12.2% | -0.905% | 1.54% | 3.75% | -3.48% | 8.89% | 0.905% | -5.38% | 11.7% | -13.7%
COc1ncnc2c1CCN(c1cc(C(F)(F)F)ncn1)CC2 | -3.48% | 8% | 4.03% | -3.21% | -6.56% | -57.5% | 6.67% | 20.9% | -1.04% | 7.5% | -7.82%
Cc1ccc(S(=O)(=O)N2C[C@H]3C[C@H](NC(=O)c4ccnn4C)[C@H]3C2)cc1 | -1.89% | -6.76% | 9.6% | 1.27% | -0.988% | -3.02% | -3.28% | 84.1% | 2.15% | 3.9% | 14%
